High-throughput results deposited in PubChem by National Center for Advancing Translational Sciences (NCATS).
POLI inh: DNA polymerase iota (human) inhibition; Q9UNA4; Pol iota fluorescent replication assay, 10 min; Potency, µM (titrated, usually from 115 µM), for the others: at the highest dose activity, negative = inhibition, most hits filed as inhibitors; 390,000 compounds, 1% hits; note: potency is the fitted concentration of half-maximal effect
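Pol iota at 10 nM preincubated 15 min with compounds at room temperature; reaction started with fluorescent substrate, 50 nM final. Fluorescence read kinetically at 0 and 10 min; buffer-only wells as negative control.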
Pol kappa inh: inhibitors of human DNA polymerase kappa | purified Pol kappa, fluorescent DNA synthesis assay, 10 min | Potency, µM (top dose mostly 107 µM), without a hit: at the top dose activity, negative = inhibition, most hits filed as inhibitors | 400,000 compounds, 0.53% hits | Q9UBT6; note: potency is the fitted concentration of half-maximal effect; % is set by controls: 0 for no effect and ±100 for the full control effect
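Fluorescent qHTS in 1536-well format: enzyme (10 nM) and compound sat 15 min at room temperature before 50 nM substrate (final) was added. Signal taken at 0 and 10 min; no-enzyme buffer wells were negative controls.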
Pol eta inh-1: blocks human DNA polymerase eta activity; Q9Y253; recombinant Pol eta, fluorescent DNA replication assay; Potency, µM (top dose mostly 114 µM), for the others: at the highest dose activity change, negative = inhibition, usual class: inhibitors; 390,000 compounds, 1.2% hits; note: potency is the fitted concentration of half-maximal effect; % is set by controls: 0 for no effect and ±100 for the full control effect
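Pol eta at 10 nM preincubated with compounds 15 min at room temperature; reaction started with fluorescent substrate (50 nM final) and read kinetically at 0 and 10 min.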
Pol beta inh-1: inhibitors of human DNA polymerase beta. Pol beta primer extension/strand displacement, fluorescence kinetic. Potency, µM (titrated, usually from 114 µM), without a hit: at the highest dose activity change, negative = inhibition, usual class: inhibitors. 340,000 compounds, 1.3% hits. AID 485314; note: potency is the fitted concentration of half-maximal effect; % is set by controls: 0 for no effect and ±100 for the full control effect
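Homogeneous kinetic assay of primer extension and strand displacement by 10 nM Pol beta, preincubated 15 min at room temperature with compound before 50 nM substrate (final) was added. Read at 0 and 10 min; four-parameter Hill fit.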
PI5P4K alpha inh: inhibitors of human PI5P4K alpha; P48426; PI5P4Kalpha enzyme, ADP-Glo luminescence, 60 min; active compounds read low; max response, %; 330,000 compounds, 1.2% hits; active = max response of -50% or lower; inconclusive = between -30% and -50%; inactive = -30% or higher; note: value at the top dose of about 77 µM; % is set by controls: 0 for no effect and ±100 for the full control effect
Target sequence (P48426 whole entry, looked up): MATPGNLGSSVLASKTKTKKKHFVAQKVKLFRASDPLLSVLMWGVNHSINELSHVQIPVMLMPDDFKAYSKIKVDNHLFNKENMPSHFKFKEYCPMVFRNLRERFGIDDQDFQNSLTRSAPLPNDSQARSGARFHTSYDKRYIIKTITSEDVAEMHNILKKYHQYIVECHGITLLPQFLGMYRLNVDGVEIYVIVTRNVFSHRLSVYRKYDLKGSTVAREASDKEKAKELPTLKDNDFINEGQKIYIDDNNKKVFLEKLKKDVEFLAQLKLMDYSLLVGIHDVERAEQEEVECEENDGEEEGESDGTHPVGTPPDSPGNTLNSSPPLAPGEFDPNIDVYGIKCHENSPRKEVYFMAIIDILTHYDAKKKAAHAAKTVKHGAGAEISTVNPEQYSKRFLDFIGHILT
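Luminescence from ADP-Glo served as readout of PI5P4Kalpha activity in a qHTS format. Reaction: enzyme, substrate, compound, ATP at 5 microM final, 60 min at RT.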
WRN helicase inh-1: blocks human WRN helicase. Q14191. 360,000 compounds, 0.46% hits. WRN helicase unwinding, fluorescent forked duplex, kinetic. Potency, µM (doses to about 114 µM), inactives show at the top dose activity change, negative = inhibition, actives largely listed as inhibitors. AID 651768; note: potency is the fitted concentration of half-maximal effect; % is set by controls: 0 for no effect and ±100 for the full control effect; nearly all actives have a fitted effect of over 55% in size
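WRN at 20 nM final was preincubated with compound for 15 min at room temperature; reaction started with 100 nM forked duplex oligonucleotide carrying fluorophore and quencher plus 2 mM ATP (final). Unwinding followed kinetically by red fluorescence (ex 525/em 598 nm).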
Pol beta inh-2: Human Pol beta inhibitor hit validation. shares compounds with Pol beta inh-1. Pol beta primer extension/strand displacement, fluorescence kinetic. Potency, µM, usual class: inhibitors. 250 compounds, 87% hits; calls by dose curve; note: potency is the fitted concentration of half-maximal effect
Klenow inh: Klenow polymerase inhibition, pol beta selectivity check. shares compounds with Pol beta inh-1. Klenow exo- polymerase counter-screen, fluorescent DNA substrate. activity change, negative = inhibition, % at 57.1 µM. 250 tested, under 10 active
HIV RT counter: inhibits HIV-1 reverse transcriptase in counter-screen; shares compounds with Pol beta inh-1; HIV-1 RT polymerase activity, counter-screen; activity % (negative = inhibition, positive = activation), % at 57.1 µM; 250 tested, under 10 active; AID 540301
POLB inh gel: DNA polymerase beta inhibition, radiolabeled validation; shares compounds with Pol beta inh-1; radiolabeled primer extension gel assay, phosphorimager; inhibition, % at 10 µM; 110 compounds, 91% hits; AID 540325;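 active = inhibition at 10 µM of 30% or more; inconclusive = no clear call, values can overlap the other calls; inactive = inhibition at 10 µM under 30%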
TbPGK inh: TbPGK inhibition, hit validation. 500 compounds, 79% hits. AID 686980. TbPGK coupled GAPDH assay, Kinase-Glo luminescence. shares compounds with Pol kappa inh. Potency, µM (series often up to 57.5 µM), for inactives: top-dose activity change, negative = inhibition, usual class: inhibitors; note: potency is the fitted concentration of half-maximal effect; % is set by controls: 0 for no effect and ±100 for the full control effect; nearly all actives have a fitted effect of over 65% in size
Target sequence (P07378 whole entry, looked up): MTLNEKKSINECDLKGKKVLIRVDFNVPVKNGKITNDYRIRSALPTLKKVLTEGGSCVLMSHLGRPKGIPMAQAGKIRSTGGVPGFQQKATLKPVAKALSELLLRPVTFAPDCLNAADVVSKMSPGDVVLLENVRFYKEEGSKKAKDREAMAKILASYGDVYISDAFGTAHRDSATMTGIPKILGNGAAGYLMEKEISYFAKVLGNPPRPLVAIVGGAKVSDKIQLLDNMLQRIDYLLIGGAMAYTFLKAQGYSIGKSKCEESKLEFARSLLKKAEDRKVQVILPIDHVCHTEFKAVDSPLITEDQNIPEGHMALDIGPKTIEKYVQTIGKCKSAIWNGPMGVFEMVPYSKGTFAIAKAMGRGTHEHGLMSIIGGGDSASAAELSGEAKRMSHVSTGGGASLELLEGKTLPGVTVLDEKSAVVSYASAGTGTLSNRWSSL
Pol iota confirm: Confirm cherry-picked inhibitors of human polymerase iota | 1,500 compounds, 77% hits | Pol iota primer extension, TAMRA/BHQ fluorescence | shares compounds with Pol kappa inh | Potency, µM, usual class: inhibitors | AID 720496; note: potency is the fitted concentration of half-maximal effect
Pol eta inh-2: confirmation of human DNA polymerase eta inhibitors; 2,600 compounds, 64% hits; Pol eta primer extension, TAMRA/BHQ fluorescence, 10 min; shares compounds with Pol eta inh-1; Potency, µM, most hits filed as inhibitors; note: potency is the fitted concentration of half-maximal effect
WRN helicase inh-2: confirmation of human WRN helicase inhibitors | shares compounds with WRN helicase inh-1 | WRN helicase DNA unwinding, fluorescence kinetic | Potency, µM (doses to about 57.1 µM), for the others: at the top dose activity, negative = inhibition, most hits filed as inhibitors | 610 compounds, 63% hits; note: potency is the fitted concentration of half-maximal effect; nearly all actives have a fitted effect of over 65% in size
TO DNA binding: counter-screen for WRN helicase inhibitors: DNA binding; shares compounds with WRN helicase inh-1; thiazole orange DNA binding displacement, fluorescence; Potency, µM (doses to about 57.1 µM), without a hit: at the top dose activity change, negative = inhibition, most hits filed as inhibitors; 610 compounds, 10% hits; AID 720499;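 note: drop in dye fluorescence marks compound binding to DNA; potency is the fitted concentration of half-maximal effect; % is set by controls: 0 for no effect and ±100 for the full control effect; nearly all actives have a fitted effect of over 60% in size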
BLM helicase inh: counter-screen for WRN helicase inhibitors: human BLM helicase inhibition; 610 compounds, 60% hits; shares compounds with WRN helicase inh-1; Recombinant BLM helicase DNA unwinding, red fluorescence; Potency, µM (highest dose often 57.1 µM), for the others: at the top dose activity change, negative = inhibition, actives largely listed as inhibitors; AID 720503; note: potency is the fitted concentration of half-maximal effect; nearly all actives have a fitted effect of over 60% in size
ADP-Glo interf: interferes with ADP-Glo detection without enzyme present | shares compounds with PI5P4K alpha inh | 1,100 tested, under 10 active | ADP-Glo detection counter-screen, luciferase luminescence, no enzyme | Potency, µM (titrated, usually from 76.9 µM), without a hit: top-dose activity change, negative = inhibition, actives largely listed as inhibitors
* = called active by the depositor; ? = inconclusive; nt = no result shown; [ ] = dose if it differs, or a comment. This is a sample that favours compounds with a hit; in the whole collection about 2.8% have one here. Unless noted, calls come from the whole dose curve; as a rule, active = well fitted curve in the direction sought with a large enough effect; inconclusive = small, poorly fitted or top-dose-only effect, or another doubt; inactive = no such curve, though single readings can be large; an effect the other way counts as inactive or inconclusive.

SMILES | POLI inh | Pol kappa inh | Pol eta inh-1 | Pol beta inh-1 | PI5P4K alpha inh | WRN helicase inh-1 | Pol beta inh-2 | Klenow inh | HIV RT counter | Pol iota confirm | Pol eta inh-2 | ADP-Glo interf | others
CC(=O)Nc1ccc(/C=C2\C=Cc3ccccc32)cc1 | -1% | -4% | nt | nt | nt | nt | nt | nt | nt | nt | nt | nt
NC(=O)C1CCN(C(=O)c2ccc(NC(=O)c3nsc4ccccc34)cc2)CC1 | -4% | -10%[60.1 µM] | -7% | 33% | nt | nt | nt | nt | nt | nt | nt | nt
Cc1nn(-c2ccccc2)c2nc(-c3ccco3)cc(C(=O)O)c12 | ? | 28µM* | 7.9µM* | 14µM* | ? | ? | 25* | -37 | ? | nt | 30* | nt | POLB inh gel=65*;WRN helicase inh-2=?;TO DNA binding=-25%;BLM helicase inh=-15%
Cn1c(SCC(=O)Nc2ccc3nc(SCC(=O)N4CCCC4)sc3c2)nnc1-c1ccccc1 | ? | 79µM* | 14µM* | 7.1µM* | -64* | ? | 13* | -8 | 19 | 75* | nt | -7%
CCOC(=O)Cc1csc(NC(=O)Cc2cccs2)n1 | ? | ? | 18µM* | 14µM* | -58* | -17%[57.1 µM] | ? | -5 | 15 | nt | nt | 0%
COc1cc(OC)c(OC)cc1/C=C/c1nccc2ccccc12 | ? | -21% | nt | nt | nt | nt | nt | nt | nt | nt | nt | nt
COc1ccc(CCn2c(O)cc3nn(-c4nc5ccccc5s4)c(=O)c-3c2C)cc1 | ? | 22µM* | 50µM* | 1.8µM* | -81* | ? | ? | -32 | 36 | nt | nt | 3% | POLB inh gel=97*
O=C1c2ccccc2C(=O)c2cc(Cn3cc(-c4cccc(C(F)(F)F)c4)nn3)ccc21 | 6% | -7% | nt | nt | nt | nt | nt | nt | nt | nt | nt | nt
O=C(Nc1ccccc1F)c1oc2ccccc2c1NC(=O)c1c(F)cccc1F | 20% | -3% | 4% | 23% | nt | nt | nt | nt | nt | nt | nt | nt
COc1ccc(C(=O)Nc2nnc(SCc3cc(=O)c4cccc(F)c4[nH]3)s2)cc1 | 11% | -11%[60.1 µM] | -15% | 9% | nt | nt | nt | nt | nt | nt | nt | nt
CCOC(=O)c1ccccc1NC(=O)CSc1nc2cn(CC)nc2c(=O)n1Cc1ccc(Cl)cc1 | 4% | -1% | -3% | 6% | nt | nt | nt | nt | nt | nt | nt | nt
O=C(Nc1cccc(S(=O)(=O)NC2=NCCC2)c1)c1cc(-c2ccco2)nc2ccccc12 | 8.9µM* | 32µM* | 10µM* | 3.5µM* | -75* | ? | 4.5* | -39 | 6 | 34* | 24* | -4%
CCNC(=O)COC(=O)c1cc(-c2ccco2)nc2ccccc12 | 8.9µM* | 35µM* | 20µM* | 13µM* | -78* | -21%[11.6 µM] | 25* | -20 | 5 | 34* | 38* | 3% | POLB inh gel=98*
COC(=O)c1ccccc1NC(=O)c1noc2c1CCC2 | 20µM* | ? | 20µM* | 10µM* | nt | ? | 32* | -33 | 7 | 38* | 30* | nt | POLB inh gel=73*;WRN helicase inh-2=17µM*;TO DNA binding=-20%;BLM helicase inh=4.8µM*
COc1ccc(-c2cc(=O)oc3c(O)c(O)ccc23)cc1 | ? | ? | 7.9µM* | 10µM* | -17 | 13µM* | 6.3* | -9 | 17 | 67* | ? | nt | TbPGK inh=9.2µM*;WRN helicase inh-2=5.4µM*;TO DNA binding=-5%;BLM helicase inh=3.8µM*
Cc1cccc(Nc2nc(NCc3ccco3)c3ccccc3n2)c1 | -1% | -2% | -11% | 5% | nt | ? | nt | nt | nt | nt | nt | 2%
COc1cccc2c1C(=O)c1c(O)c3c(c(O)c1C2=O)C[C@](O)(C(=O)CO)C[C@@H]3O[C@H]1C[C@H](N)[C@@H](O)[C@H](C)O1 | nt | -2%[60.1 µM] | nt | nt | nt | nt | nt | nt | nt | nt | nt | nt
c1cc2c(cc1C1=NNC(=NC3CC3)SC1)OCCO2 | ? | -20% | 0% | -10% | -51* | 0% | nt | nt | nt | nt | nt | ? | TbPGK inh=9.2µM*
COc1ccc(-n2nnnc2SCC(=O)c2ccc(O)c(O)c2)cc1 | ? | 40µM* | 40µM* | 20µM* | nt | 16µM* | 13* | -30 | 10 | nt | nt | nt | WRN helicase inh-2=6.8µM*;TO DNA binding=?;BLM helicase inh=11µM*
O=C(CN1C=NS(=O)(=O)c2ccccc21)Nc1ccc(F)cc1 | 16% | -4%[60.1 µM] | -2% | -2% | nt | nt | nt | nt | nt | nt | nt | nt
CCCCn1c(N)c(N(CCOC)C(=O)c2cc(-c3ccco3)nc3ccccc23)c(=O)[nH]c1=O | 20µM* | 89µM* | 11µM* | nt | -71* | ? | nt | nt | nt | ? | ? | -2%
